This is an account of results in PubChem BioAssay.

A short description of assay [1]: inhibitors of TNFa-induced NFkB p65 translocation, primary screen, imaging, HUVEC, MLSMR starter and 10KST1 sets (AID 438;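 active = inhibition above 20% together with a positive visual image hit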;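 note: compound added about 3h40 before a 20 min TNFalpha stimulation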;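 for inhibition: signal is the nuclear over cytoplasmic p65 intensity ratio per well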). Particulars: HUVEC TNFa-induced p65 nuclear translocation; cell count: measured here: nuclei count (cytotoxicity indicator), at 2.08 µM; inhibition: at 2 µM, stronger effect = higher value, 0% TNFa-plus-vehicle, 100% no-TNFa wells.
Assay [2] is described as follows: inhibitors of mutant huntingtin aggregation, primary screen, imaging, exon1htt(103Q)mCFP cells, high-content imaging (AID 483;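 active = visual image review flags a hit and inhibition of aggregation exceeds 20%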;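 note: compound exposure lasted 3 days before fixation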;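 for nuclei count: percent of the per-plate median nuclei count of sample wells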). To be noted: exon1htt(103Q)mCFP cell line, aggregate imaging, at 2 µM; inhibition of aggregation: stronger effect = higher value; nuclei count: measured here: cell count, toxicity.
Assay [3] can be described thus: inhibitors of E-selectin induction by TNFa, primary screen, imaging, HUVEC, immunofluorescence, MLSMR starter and 10KST1 sets (AID 487).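 For inhibition: signal is fraction of cell area covered by stained E-selectin grains.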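 For nuclei count: 100% = median nuclei count of all wells on the same plate.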 Particulars: HUVEC TNFalpha-induced E-selectin immunofluorescence imaging, at 2 µM; inhibition: stronger effect = higher value; nuclei count: measured here: cell number, toxicity.
Assay [4] concerns the target Voltage-gated potassium channel subunit beta-2 (Rattus norvegicus) (UniProt P62483). In words: KvBeta enzyme negative modulators, primary screen, biochemical, NADPH fluorescence (AID 622;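 active = fluorescence slope higher than the sample average by over 3 SD, cut at about -0.22 in these data, passing the limit was not always enough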;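 note: slope of raw intensity against log time taken from 70 to 1610 s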). Particulars: recombinant KvBeta, 4-cyanobenzaldehyde reduction, at 10 µM, stronger effect = higher value.
The target is the same in assay [5]. In words: KvBeta positive modulators, primary screen, biochemical, NADPH fluorescence (AID 623;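 active = NADPH fluorescence slope more negative than the mean of all samples by about 3 SD, 99.7% confidence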;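 note: fluorescence intensity change per second fitted from 20 to 320 s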). To be noted: Recombinant KvBeta, NADPH fluorescence decrease slope, 10 min; at 10 µM; stronger effect = lower value.
Assay [6] deals with Alpha-2C adrenergic receptor (Homo sapiens) (UniProt P18825). In words: modulators of alpha2C/GIRK thallium flux, primary screen, cell-based, HEK293 alpha2C/GIRK1/2 (AID 624;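 active = fluorescence slope after compound addition differing from the mean of all screened samples at 99.7% confidence, in either direction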;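 note: slope of fluorescence ratio to pre-addition baseline per second over 15 to 24 s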). Particulars: thallium flux BTC fluorescence, at 10 µM, actives lie on both sides.
Assay [7] can be described thus: inhibitors of Sendai virus-induced IRF3 signaling, primary screen, TLR/RLR signaling modifier project, cell-based, Sendai virus stimulus, luciferase, 10K MLSCN set (AID 602276;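 active = inhibition at or above 50% at 10 µM; inactive = inhibition below 50%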;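 note: firefly luciferase from ISG56 promoter only with Renilla not read in this screen; 0% = Sendai virus plus DMSO and 100% = medium plus DMSO without virus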). Particulars: HEK293 RL24 IRF3 luciferase reporter, at 10 µM, stronger effect = higher value. (Reporter assays use an easily measured gene product as a stand-in for the process of interest.)
Assay [8] in a line: inhibitors of poly I:C-induced TLR3 signaling, primary screen, cell-based, poly I:C stimulus, luciferase, 10K MLSCN set (AID 602277;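 active = inhibition of the reporter signal at or above 50%; inactive = inhibition below 50%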). To be noted: HEK293-TLR3 RL24 IRF3 luciferase reporter, at 10 µM, stronger effect = higher value.

Activity calls are given as the source filed them.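 Rule for the calls, unless noted: active = visually confirmed hit in the image check and inhibition above 20%; inconclusive = visually confirmed hit but inhibition not above 20%; inactive = no visual hit in the image check.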

Sequence of Alpha-2C adrenergic receptor (Homo sapiens) (P18825 whole entry, looked up): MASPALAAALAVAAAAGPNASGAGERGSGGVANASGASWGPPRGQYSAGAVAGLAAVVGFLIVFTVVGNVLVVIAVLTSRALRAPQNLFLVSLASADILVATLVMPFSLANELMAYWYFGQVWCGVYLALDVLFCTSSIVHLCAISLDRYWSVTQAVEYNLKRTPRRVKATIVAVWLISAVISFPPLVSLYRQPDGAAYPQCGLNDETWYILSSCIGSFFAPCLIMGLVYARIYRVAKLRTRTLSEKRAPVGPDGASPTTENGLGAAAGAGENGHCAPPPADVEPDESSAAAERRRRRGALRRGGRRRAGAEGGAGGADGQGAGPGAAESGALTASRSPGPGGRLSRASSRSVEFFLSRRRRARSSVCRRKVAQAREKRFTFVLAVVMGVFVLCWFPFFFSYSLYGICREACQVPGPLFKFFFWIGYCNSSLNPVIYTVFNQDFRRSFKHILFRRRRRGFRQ
Sequence of Voltage-gated potassium channel subunit beta-2 (Rattus norvegicus) (P62483 whole entry, looked up): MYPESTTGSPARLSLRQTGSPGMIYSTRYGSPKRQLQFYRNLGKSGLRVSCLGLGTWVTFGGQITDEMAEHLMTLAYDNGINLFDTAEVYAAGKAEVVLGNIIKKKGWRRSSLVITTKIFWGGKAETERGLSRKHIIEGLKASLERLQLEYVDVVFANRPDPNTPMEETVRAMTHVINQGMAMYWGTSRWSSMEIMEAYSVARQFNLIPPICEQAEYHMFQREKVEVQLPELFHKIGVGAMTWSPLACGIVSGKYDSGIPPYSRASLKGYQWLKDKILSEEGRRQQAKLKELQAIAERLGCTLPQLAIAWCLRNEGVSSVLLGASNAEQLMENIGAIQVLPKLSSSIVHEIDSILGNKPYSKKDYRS

On to `Oc1cccc(C=NCc2ccccc2)c1O`, for which the cell count in assay [1] stood at 332. Besides, the inhibition in assay [1] was -2.5% (inactive); in assay [3], -100% (inactive); in assay [7] it was 10.5% (inactive); in assay [8], 41.8% (inactive). In addition, the inhibition of aggregation in assay [2] was 15.5% (inactive). Also, the figures for the nuclei count in assay [2] and in assay [3] were 102% and 130%, respectively. Also, the fluorescence slope in assay [4] is -0.46 (inactive). Further, the NADPH fluorescence slope in assay [5] is -4e-05 (inactive). In addition, the slope in assay [6] is 0.00215 (inactive).
Regarding `CS(=O)(=O)N(CC(=O)N1CCc2ccccc2C1)c1ccc2c(c1)OCO2`, the cell count in assay [1] amounted to 262. For the same molecule, the inhibition in assay [1] is 1.6% (inactive); in assay [3], 14.1% (inactive); in assay [7], 11% (inactive); in assay [8] it was 23.8% (inactive). Further, the inhibition of aggregation in assay [2] was 17% (inactive). For the same molecule, the results for the nuclei count in assay [2] and in assay [3] were 97.2% and 77.8%, respectively. Also, in assay [4], the fluorescence slope is -0.481 (inactive). The NADPH fluorescence slope in assay [5] is -5.5e-05 (inactive). For the same molecule, in assay [6], the slope was 0.00584 (inactive).
In the case of `CCOc1ccc(Oc2nc(Nc3ccc(C)cc3)nc(N(C)C)n2)nn1`, the cell count in assay [1] was 619. The inhibition in assay [1] was -0.3% (inactive); in assay [3] it was -14.3% (inactive); in assay [7], -17.8% (inactive); in assay [8], 1.23% (inactive). In addition, the inhibition of aggregation in assay [2] was 25.8% (inactive). In addition, the nuclei count in assay [2] is 71.1%; in assay [3] it was 106%. In assay [4], the fluorescence slope is -0.491 (inactive). Moreover, the NADPH fluorescence slope in assay [5] was -4.9e-05 (inactive). Besides, the slope in assay [6] was 0.00543 (inactive).
Regarding `CCc1nnc(NC(=O)CN2CCN(c3ccccc3OC)CC2)s1`, the cell count in assay [1] was 287. In addition, the inhibition was 6.2% (inactive) in assay [1], 3.6% (inactive) in assay [3], 7.27% (inactive) in assay [7] and 27.9% (inactive) in assay [8]. In assay [2], the inhibition of aggregation was -10% (inactive). For the same molecule, the figures for the nuclei count in assay [2] and in assay [3] were 102% and 97.4%, respectively. In addition, the fluorescence slope in assay [4] is -0.616 (inactive). The NADPH fluorescence slope in assay [5] was -2e-05 (inactive). Also, the slope in assay [6] was 0.00643 (inactive).
With `O=C(COc1ccccc1Cl)NCc1ccco1`, the cell count in assay [1] worked out at 310. Also, the inhibition was -13% (inactive) in assay [1], -27.9% (inactive) in assay [3], -22.9% (inactive) in assay [7] and -43.3% (inactive) in assay [8]. In addition, the inhibition of aggregation in assay [2] was 7.5% (inactive). For the same molecule, the nuclei count was 92.3% in assay [2] and 115% in assay [3]. Further, in assay [4], the fluorescence slope was -0.488 (inactive). In assay [5], the NADPH fluorescence slope is -3e-05 (inactive). In assay [6], the slope was 0.00673 (inactive).
Regarding `COc1ccc(OCCCC(=O)Nc2nncs2)cc1`, the cell count in assay [1] is 296. For the same molecule, the inhibition is 22.6% (inactive) in assay [1], -32.3% (inactive) in assay [3], -0.71% (inactive) in assay [7] and 5.99% (inactive) in assay [8]. The inhibition of aggregation in assay [2] was 12.8% (inactive). Further, the values for the nuclei count in assay [2] and in assay [3] were 95.6% and 102%, respectively. In addition, in assay [4], the fluorescence slope is -0.294 (inactive). In addition, the NADPH fluorescence slope in assay [5] was -3.4e-05 (inactive). Further, the slope in assay [6] is 0.00603 (inactive).
Consider `CCCOc1ccc(S(=O)(=O)NCCCN2CCOCC2)c2ccccc12`, for which, in assay [1], the cell count was determined as 402. Besides, the inhibition in assay [1] is 5.8% (inactive); in assay [3], -43.1% (inactive); in assay [7], 16% (inactive); in assay [8] it was 13.7% (inactive). In addition, the inhibition of aggregation in assay [2] was -33.7% (inactive). Further, the nuclei count was found to be 106% in assay [2] and 118% in assay [3]. The fluorescence slope in assay [4] is -0.418 (inactive). For the same molecule, in assay [5], the NADPH fluorescence slope was -4.8e-05 (inactive). Moreover, the slope in assay [6] is 0.00402 (inactive).
`Cc1cc(C)n(-c2nc3sc4c(c3c3nnc(SC(C)C)n23)CC(C)(C)OC4)n1`: in assay [1], the cell count came to 352. Further, the inhibition in assay [1] is 8.5% (inactive); in assay [3] it was -22% (inactive); in assay [7], -16.9% (inactive); in assay [8], -11.9% (inactive). Besides, the inhibition of aggregation in assay [2] was 2.2% (inactive). Moreover, the nuclei count is 113% in assay [2] and 117% in assay [3]. Besides, in assay [4], the fluorescence slope was -0.455 (inactive). The NADPH fluorescence slope in assay [5] was 1.9e-05 (inactive). Besides, the slope in assay [6] is 0.00472 (inactive).
Regarding `O=C(COC(=O)c1ccccc1Oc1ccccc1)NC1CCS(=O)(=O)C1` (stereo not drawn), in assay [1], the cell count was 33. For the same molecule, the inhibition in assay [1] is 74.9% (active); in assay [3], -124% (inactive); in assay [7] it was 8.04% (inactive); in assay [8], -20% (inactive). Moreover, the inhibition of aggregation in assay [2] is 0% (inactive). The nuclei count in assay [2] stood at 95.2%; in assay [3] it was 116%. In addition, in assay [4], the fluorescence slope is -0.521 (inactive). Besides, the NADPH fluorescence slope in assay [5] is -1.6e-05 (inactive). For the same molecule, the slope in assay [6] is 0.00666 (inactive).
In the case of `CSCCC(NC(=O)c1occc1C)C(=O)O` (stereo not drawn), the cell count in assay [1] was found to be 361. In addition, the inhibition in assay [1] was 4% (inactive); in assay [3], -91.1% (inactive); in assay [7] it was 7.31% (inactive); in assay [8] it was 21.8% (inactive). Also, the inhibition of aggregation in assay [2] was -17.4% (inactive). In addition, the nuclei count in assay [2] came out at 108%; in assay [3] it was 149%. In addition, the fluorescence slope in assay [4] was -0.351 (inactive). In addition, in assay [5], the NADPH fluorescence slope is -6.3e-05 (inactive). Also, in assay [6], the slope was 0.00359 (inactive).
As for `CC1=C(C(=O)OCc2ccccc2)C(c2ccco2)n2ncnc2N1` (stereo not drawn), the cell count in assay [1] worked out at 811. The inhibition was -2.8% (inactive) in assay [1], -31.8% (inactive) in assay [3], 9.4% (inactive) in assay [7] and 25.1% (inactive) in assay [8]. In addition, in assay [2], the inhibition of aggregation is 7% (inactive). Moreover, the nuclei count in assay [2] was found to be 117%; in assay [3] it was 109%. In assay [4], the fluorescence slope is -0.595 (inactive). Further, the NADPH fluorescence slope in assay [5] is 4.7e-06 (inactive). Besides, the slope in assay [6] was 0.00658 (inactive).
Take `O=C(CN1C(=O)CC(c2ccco2)Sc2ccccc21)Nc1ccccc1F` (stereo not drawn): the cell count in assay [1] was 551. Further, the inhibition in assay [1] is -2.9% (inactive); in assay [3], -28.3% (inactive); in assay [7], 12.5% (inactive); in assay [8], 15.3% (inactive). In addition, the inhibition of aggregation in assay [2] was -3.5% (inactive). The nuclei count in assay [2] is 111%; in assay [3], 110%. In assay [4], the fluorescence slope is -0.588 (inactive). The NADPH fluorescence slope in assay [5] was 1.9e-05 (inactive). Besides, the slope in assay [6] is 0.00681 (inactive).
Consider `CC(=O)c1c(C)nn(C(C)CC(=O)O)c1C` (stereo not drawn), for which, in assay [1], the cell count was found to be 784. The inhibition in assay [1] is -12.6% (inactive); in assay [3], -27.1% (inactive); in assay [7], 8.2% (inactive); in assay [8] it was 19.7% (inactive). The inhibition of aggregation in assay [2] was 5.2% (inactive). The results for the nuclei count in assay [2] and in assay [3] were 114% and 99%, respectively. Also, the fluorescence slope in assay [4] was -0.509 (inactive). The NADPH fluorescence slope in assay [5] was -2.6e-05 (inactive). For the same molecule, the slope in assay [6] is 0.00713 (inactive).

For orientation: inhibition means the change of the read-out against control, counted positive when it falls.
